# Assay outcomes as filed in PubChem BioAssay.
# PTEN del growth = growth suppression of PTEN-null HCT116, primary screen, cell-based, CellTiter-Glo; AID 827, 2007; 140,000 tested, 1.2% active; HCT116 PTEN-null viability, 60 h; stronger effect = lower value; viability, % at 10 µM;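 active = viability at or below a set limit, 4 SD under the median of all tested compounds, cut at about 3.7% in these data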;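 note: PTEN knockout HCT116 line with beta catenin targeted HCT116 as companion control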
# Autophagy HCS = autophagy modulators in MEF cells, primary screen, imaging, high-content, MEF GFP-LC3; MEF GFP-LC3 puncta imaging; test concentration mostly 10 µM; calls only at 10 µM (by protocol); 190,000 tested, 0.98% active; AID 463193, 2010;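 active = percentage of spot-positive cells more than 3 SD above its plate mean, without a fluorescence outlier flag or 80% toxicity; inconclusive = no clear call, values can overlap the other calls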;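 note: spot-positive cell cutoff set from DMSO-treated cells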
# Insulin prom inh = inhibitors of insulin promoter-driven GFP, primary screen, imaging, TRM-6 cells (human fetal islet line), eGFP reporter, cell count; 130,000 tested, 0.9% active; reporter expression induced with tamoxifen; inhibition, % at 2 µM;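 active = inhibition above the mean plus 3 SD, with well images judged a real hit on visual review, cut at about 60% in these data, passing the limit was not always enough; inconclusive = inhibition over the cutoff but images rejected on review; inactive = inhibition not above the cutoff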
# Lmaj promast = Leishmania major promastigote growth inhibition, primary screen; Leishmania major promastigotes, resazurin fluorescence viability; 200,000 tested, 9% active; inhibition, % at 10 µM; in the data active = inhibition above about 50%;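 note: promastigotes grown with compound for 44 hours at 28 °C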
# Insulin prom up = insulin promoter activators in MIN6 cells, imaging, high-content screening, mouse beta cells. AID 1625, 2009. MIN6 insulin promoter-GFP reporter; stronger effect = higher value. z-score at 5 µM. 190,000 tested, 0.3% active;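 active = z-score above 3 at 5 µM with at least 500 cells counted in the well; inconclusive = wells under 500 cells, flagged as cytotoxic or low count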
# bCat KO growth = primary screen for growth suppressors in beta-catenin knockout HCT116 cells (colon tumor, human); HCT116 beta-catenin knockout viability, CellTiter-Glo, 60 h; stronger effect = lower value; AID 818, 2007; viability, % at 10 µM; 140,000 tested, 1.5% active;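 active = viability at or under a set limit, the compound median less 4 SD, cut at about 6% in these data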;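 note: 0% = Hyamine 1622 control at 20 µM and 100% = untreated cell control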
# Starred values were filed as active, the others as inactive; i = inactive; ? = inconclusive; · = no result given; + = active, no number. A selection: hits, their analogues and other compounds. The true share with any hit is near 9.6%.
SMILES,PTEN del growth,Autophagy HCS,Insulin prom inh,Lmaj promast,Insulin prom up,bCat KO growth
Cc1onc(-c2ccccc2)c1C(=O)N/N=C(\N)COc1ccc(Cl)cc1,66,i,45,-4,0.26,48
Cc1oc2c(CN3CCCC3)c(O)ccc2c(=O)c1-c1ccc(Cl)cc1,108,i,-15,97*,-0.75,90
CC(=O)N(C)c1ccc(NC(=O)/C=C/c2ccccc2Cl)cc1,81,i,19,60*,-0.6,98
CCCCn1c(/N=C/c2ccccc2NS(=O)(=O)c2ccc(C)cc2)nc2ccccc21,59,i,·,77*,0.22,66
O=S(=O)(c1ccccc1)N1CCN(CC(O)COc2ccc3c(c2)CCC3)CC1 (stereo unspecified),71,i,-8,12,-0.22,75
Clc1cccc2c1Sc1ccccc1CC2N1CCNCC1 (stereo unspecified),0.8*,i,-3,100*,-1.7,1.0*
CN(C)CCN(C(=O)c1ccc(N2C(=O)CCC2=O)cc1)c1nc2cc3c(cc2s1)OCCO3,·,i,·,2,0.64,·
O=C(NCCCN1CCOCC1)c1ccco1,101,i,3,-1,-0.31,94
O=C(CN1C(=O)NC2(CCCCCCC2)C1=O)N1CCc2ccccc2C1,79,i,5,68*,-1.2,94
Cc1ccc(-n2c3c(c(=O)[nH]c2=O)C(C(F)(F)F)(C(F)(F)F)NC(=O)N3)cc1,85,i,11,-2,3*,92
O=c1[nH]c(/C=C/c2cccc3ccccc23)nc2ccccc12,·,i,·,3,-0.41,·
OCCC1CN(Cc2nc3c(s2)CCCC3)CCN1Cc1ccsc1 (stereo unspecified),·,i,·,-2,-0.55,·
COc1ccc(CNC(=O)COC(=O)CCCOc2ccc(Cl)cc2Cl)cc1OC,95,i,-7,38,0.54,95
COC(=O)CSc1nnc([C@H](Cc2ccccc2)NC(=O)OC(C)(C)C)o1,103,i,·,-2,0.93,104
Cc1ccc2[nH]c(=O)c(CN(CC3CCCO3)C(=O)c3ccncc3)cc2c1 (stereo unspecified),110,i,-357,70*,-0.94,97
O=C(Nc1ccccc1)C1=C[C@@H](c2ccccc2)C[C@@H](OCc2ccc(CO)cc2)O1,·,i,·,30,·,·
CCOc1ccc(C2CC(c3cccc(Cl)c3)n3nc(N)nc3N2)cc1 (stereo unspecified),99,i,0,67*,·,92
CC(C1CC1)N(Cc1ccccc1)C(=S)Nc1ccccc1 (stereo unspecified),·,i,-31,4,-0.57,·
CSc1nc2ccccc2cc1/C=C(\C#N)c1ccc(Cl)c(Cl)c1,2.4*,+,-31,6,-0.14,1.9*
Cc1[nH]c2ccccc2c1C(=O)CN1CCN(C/C=C/c2ccccc2)CC1,19,i,44,83*,-0.15,11
COc1ccc(S(=O)(=O)n2nc(-c3ccc(Cl)cc3)cc2N)cc1,·,·,·,·,-0.7,·
Cc1ccc(N2C(=O)[C@@H]3[C@H](C2=O)[C@H]2C=CC=NN2[C@@H]3C(=O)Nc2ccccc2)cc1,·,·,·,·,0.01,·
COc1ccc(-c2cc(C(=O)N3CCN(C(c4ccccc4)c4ccccc4)CC3)no2)cc1,58,i,·,3,-0.7,55
O=C(OCC(=O)N1CCN(C(=O)c2ccco2)CC1)c1cc(-c2ccc(Cl)c(Cl)c2Cl)nc2ccccc12,34,i,-22,23,-0.18,58
COC(=O)COc1ccc(C)cc1-n1nc2ccccc2n1,·,i,·,-6,0.18,·
Cc1ccc(S(=O)(=O)NCc2ccc(C(=O)NCCCN3CCC(Cc4ccccc4)CC3)cc2)cc1,·,i,·,96*,-0.78,·
O=C(c1ccc(F)cc1)c1c[nH]c(C(=O)NCc2ccco2)c1,102,i,0,-2,-0.37,94
O=C(CSc1nc2ccccc2o1)N1c2ccccc2Sc2ccc(C(F)(F)F)cc21,62,i,-3,80*,1.5,66
CC(C)(C)Nc1c([N+](=O)[O-])c(=O)sc2ccccc12,·,i,0,1,·,·
c1ccc(-c2[nH]ncc2CN2CCc3ccccc3C2)cc1,·,·,·,·,-0.82,·
